The results in this text go back to the supplement of paper PMC5940239.

Molecules are shown by their SMILES.

The term IC50 denotes the concentration that inhibits the measured activity by half. A word on the IC90: it is the concentration at which the effect reaches the 90% level.

The first assay relates to Madurella mycetomatis MM55.
Assay: not given
The following applies: 7 days.
Consider `CN1CCN(CCCOc2ncc(Nc3ncc(-c4ccc(C(F)(F)F)c(F)c4)nc3C(N)=O)cn2)CC1`, for which the IC50 is 25.7 µM.

Compound `COc1cccc(-c2nc3c(N4CCCC4)cccc3n2CC2CCCN2)n1` (stereo unspecified) displayed an IC50 of 37.4 µM.

In turn, `CC[P](CC)(CC)=[Au][S][C@H]1O[C@@H](COC(C)=O)[C@H](OC(C)=O)[C@@H](OC(C)=O)[C@@H]1OC(C)=O` had an IC50 of 17.1 µM.

As for `c1ccc(Oc2ccc(-c3cc(CN4CCOCC4)[nH]n3)cc2)cc1`, the IC50 came to 65.4 µM.

On to `c1coc(CNc2nc(N3CCCCC3)nc3ccccc23)c1`, for which the IC50 turned out to be 10.2 µM.

Compound `N#CCN(CCCCN1CCN(c2ccc(F)cc2)CC1)C(=O)OCc1ccccc1` displayed an IC50 of 64.3 µM.

On to `COc1ccc(OC)c(NCc2ccc3nc(N)nc(N)c3c2Cl)c1`, for which the IC50 was 2.3 µM.

In turn, `COc1cc(CN2CCC3(C=Cc4ccccc43)CC2)cc2c1OCO2` had an IC50 of 28 µM.

Regarding `CN1CCN(c2nccc3[nH]c(-c4cccc(F)c4)cc23)CC1`, the IC50 was determined as 50.5 µM.

As for `Cc1ccc2nc(Cl)c(CNCc3cccs3)cc2c1`, the IC50 is 37.5 µM.

Consider `O[C@@H](c1cc(C(F)(F)F)nc2c(C(F)(F)F)cccc12)[C@H]1CCCCN1`, for which the IC50 is 38.8 µM.

With `OCc1ccc(-c2cncc(Nc3cccc(Cl)c3)c2)cc1`, the IC50 is 63.6 µM.

In the case of `C[C@H](c1ccc2c(c1)CCCC2)N(C)c1ncc2c(N)nc(N)nc2n1`, the IC50 was 63.7 µM.

On to `CC(C)(C)n1nc(-c2ccccc2)c2c(N)ncnc21`, for which the IC50 amounted to 49.4 µM.

The compound `Cc1cc(OCC(=O)NCc2ccccc2)c2cc(Br)ccc2n1` displayed an IC50 of 67.9 µM.

For the compound `CCCn1nnc(NC(=O)COc2ccc(C3CCCCC3)cc2)n1`, the IC50 worked out at 65.8 µM.

In turn, `Nc1nc2ccc(-c3cncc(Oc4ccc(F)cc4)c3)cc2[nH]1` came in with an IC50 of 40.7 µM.

Consider `CCOc1ccc2cc(-c3nn(CC4CCN(C)CC4)c4ncnc(N)c34)ccc2c1`, for which the IC50 amounted to 51.8 µM.

In turn, `CCCCc1ccc(C(=O)Nc2nccc3ccccc23)nc1` gave an IC50 of 54.6 µM.

`c1ccc(Oc2ccc(-c3cc(C4CCOCC4)[nH]n3)cc2)cc1` yielded an IC50 of 35.6 µM.

Turning to `Oc1c(I)cc(I)c2cccnc12`, the IC50 stood at 2.55 µM.

On to `Cc1ncc(-c2ccnc(Nc3ccc(S(C)(=O)=O)cc3)n2)n1C(C)C`, for which the IC50 was 65.9 µM.

The compound `CC(C)(C)n1nc(Cc2ccc(F)c(Cl)c2)c2c(N)ncnc21` came in with an IC50 of 62 µM.

A further assay relates to Madurella mycetomatis MM55. The experiment in a line: IC90; higher = less potent. The following applies: 7 days.
The compound `CN1CCN(CCCOc2ncc(Nc3ncc(-c4ccc(C(F)(F)F)c(F)c4)nc3C(N)=O)cn2)CC1` returned an IC90 of 85.2 µM.

For `COc1cccc(-c2nc3c(N4CCCC4)cccc3n2CC2CCCN2)n1` (stereo unspecified), the IC90 came out at 84 µM.

`CC[P](CC)(CC)=[Au][S][C@H]1O[C@@H](COC(C)=O)[C@H](OC(C)=O)[C@@H](OC(C)=O)[C@@H]1OC(C)=O`: the IC90 was 45.8 µM.

Regarding `c1ccc(Oc2ccc(-c3cc(CN4CCOCC4)[nH]n3)cc2)cc1`, the IC90 was 95.6 µM.

`c1coc(CNc2nc(N3CCCCC3)nc3ccccc23)c1` registered an IC90 of 15.5 µM.

The compound `N#CCN(CCCCN1CCN(c2ccc(F)cc2)CC1)C(=O)OCc1ccccc1` registered an IC90 of 93.7 µM.

Compound `COc1ccc(OC)c(NCc2ccc3nc(N)nc(N)c3c2Cl)c1` registered an IC90 of 4.7 µM.

On to `COc1cc(CN2CCC3(C=Cc4ccccc43)CC2)cc2c1OCO2`, for which the IC90 turned out to be 91.5 µM.

Compound `CN1CCN(c2nccc3[nH]c(-c4cccc(F)c4)cc23)CC1` registered an IC90 of 93 µM.

The compound `Cc1ccc2nc(Cl)c(CNCc3cccs3)cc2c1` came in with an IC90 of 54.5 µM.

Turning to `O[C@@H](c1cc(C(F)(F)F)nc2c(C(F)(F)F)cccc12)[C@H]1CCCCN1`, the IC90 came out at 71.5 µM.

`OCc1ccc(-c2cncc(Nc3cccc(Cl)c3)c2)cc1`: the IC90 is 98.2 µM.

For the compound `C[C@H](c1ccc2c(c1)CCCC2)N(C)c1ncc2c(N)nc(N)nc2n1`, the IC90 came out at 91 µM.

As to `CC(C)(C)n1nc(-c2ccccc2)c2c(N)ncnc21`, the IC90 is 96.4 µM.

For the compound `Cc1cc(OCC(=O)NCc2ccccc2)c2cc(Br)ccc2n1`, the IC90 stood at 100 µM.

As to `CCCn1nnc(NC(=O)COc2ccc(C3CCCCC3)cc2)n1`, the IC90 came to 94.3 µM.

Compound `Nc1nc2ccc(-c3cncc(Oc4ccc(F)cc4)c3)cc2[nH]1` had an IC90 of 85.8 µM.

The compound `CCOc1ccc2cc(-c3nn(CC4CCN(C)CC4)c4ncnc(N)c34)ccc2c1` came in with an IC90 of 87.8 µM.

Regarding `CCCCc1ccc(C(=O)Nc2nccc3ccccc23)nc1`, the IC90 was found to be 86 µM.

As for `c1ccc(Oc2ccc(-c3cc(C4CCOCC4)[nH]n3)cc2)cc1`, the IC90 came to 57 µM.

Regarding `Oc1c(I)cc(I)c2cccnc12`, the IC90 amounted to 4.65 µM.

`Cc1ncc(-c2ccnc(Nc3ccc(S(C)(=O)=O)cc3)n2)n1C(C)C` had an IC90 of 96.9 µM.

For `CC(C)(C)n1nc(Cc2ccc(F)c(Cl)c2)c2c(N)ncnc21`, the IC90 amounted to 93 µM.
